The values below come from PubChem BioAssay AID430 (Sanford-Burnham Center for Chemical Genomics, 2006).

About 1,100 (1.7%) of roughly 63,000 compounds were called active. Only a selection was taken, and actives are over-represented in it overall. Measured potencies and affinities stand elsewhere. A number with no mark means an inactive call. Rule as the data show it: active = cytotoxicity above about 50%; inactive = the rest.

A short description of the assay: HPDE-C7 pancreatic duct cell viability loss – fluorescence, HTS (AID 430).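 Also: cells exposed to compound for 48 hours before viability readout; 0% = vehicle and 100% = reference cytotoxic drug.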 The note with it: HPDE-C7 pancreatic duct cells viability, at 10 µM, hits give high values.
`CCOC(=O)C1CCCN(C2CC(=O)N(c3ccc(C)c(C)c3)C2=O)C1` (configuration not stated): the cytotoxicity was -3.2%.
In the case of `COc1ccc(OC)c(Nc2cc(-c3ccccc3)nc(N)n2)c1` it was 68.5% (active); in that of `CC(OC(=O)C1CCCO1)C(=O)NC1CCCC1` (configuration not stated), 5.3%.
On to `O=C(Nc1ccc(-c2noc(CCc3ccccc3)n2)cc1)c1cccnc1`, for which the cytotoxicity was 58.7% (active).
Turning to `COc1ccc(CCNC(=O)C2CCCN(C(=O)N(C)C)C2)c(OC)c1` (configuration not stated), the cytotoxicity is -5.4%.
With `CN(C)C=Nc1ncc2c([nH]c3ccccc32)c1C#N` the figure was 15.4%; with `CCOc1ccc(-c2nnc3ccc(SCC(=O)N4CCN(c5ccccc5)CC4)nn23)cc1`, 56.6% (active).
Turning to `O=c1oc(-c2cccs2)nc2sc3c(c12)CCC3`, the cytotoxicity was 28.2%.
Turning to `COc1cccc(C(=O)Nc2nnc(-c3cccs3)o2)c1`, the cytotoxicity was 22%.
With `Cn1cc(S(=O)(=O)Cc2ccc(F)cc2)c2ccccc21`, the cytotoxicity is 8.8%.
`CCn1c(SCC(=O)N(Cc2ccccc2)C2CCS(=O)(=O)C2)nc2ccccc2c1=O` (configuration not stated): the cytotoxicity was -7.3%.
In the case of `O=C(COc1cc(Cl)c(Cl)cc1Cl)Nc1ccncc1` it was 14.9%; in that of `CCOCCCn1c(=S)[nH]c2cc(C(=O)N3CCC(C(N)=O)CC3)ccc2c1=O`, 0.3%.
Turning to `Cc1cc(C)n(C(=O)CNC(=O)COc2ccccc2)n1`, the cytotoxicity is -2.7%.
In the case of `COc1ccccc1-c1cc(C(F)(F)F)nc(S(=O)(=O)CCCC(=O)NC(C)C)n1` it was 28%; in that of `Cc1c(NC(=O)c2ccc(Br)o2)c(=O)n(-c2ccccc2)n1C`, -3.4%; in that of `O=C(NCCCN1CCCC1=O)NC12CC3CC(CC(C3)C1)C2`, -16.8%.
As for `Cc1cc2nc(NC3=NCN(Cc4ccc5c(c4)OCO5)CN3)nc(C)c2cc1C`, the cytotoxicity was 93.4% (active).
With `OC(COc1ccccc1)CN1C2=NCCCN2c2ccccc21` (configuration not stated) the figure was 4.3%.
Take `CC1(C)Cc2c(c(N3CCOCC3)nc3sc(C(=O)N4CCCCC4)c(N)c23)CO1`: the cytotoxicity was -5.3%.
For `CCOC(=O)Cc1nnc(NC(=O)Nc2ccccc2)s1`, the cytotoxicity was 5%.
For the compound `COc1ccc(OCC(=O)N(C)Cc2ccccc2)cc1`, the cytotoxicity is -16.7%.
With `Cc1ccc(NC(=O)Nc2ccc3c(c2)N(C)C(=O)CS3)nc1` the figure was -4.8%.
In the case of `COC(=O)c1sc(NC(=O)Cc2cccs2)nc1C` it was -9.1%.
`CCOc1ccc(-c2nnn(CC(=O)Nc3cc(OC)cc(OC)c3)n2)cc1OCC`: the cytotoxicity is 8%.
In the case of `Cc1cc(C(=O)N2CCN(Cc3ccc4c(c3)OCO4)CC2)on1`, the cytotoxicity was 0.3%.
With `C=CCn1c(SCC(=O)C(C)(C)C)nnc1-c1cccs1`, the cytotoxicity is -5.8%.
Take `O=C(c1ccccc1)N1CCCOC1c1ccccc1` (configuration not stated): the cytotoxicity is 2.4%.
With `N=c1n(CCN2CCCCC2)c2ccccc2n1CC(O)c1cccc(Br)c1` (configuration not stated) the figure was 44.6%; with `O=C(c1cc2cc(Cl)ccc2oc1=O)N1CCCC1`, -1.3%; with `Cc1nc(N2CCC(C(N)=O)CC2)c2nnn(Cc3ccccc3)c2n1`, 4.3%.
Take `Cc1ccc(-c2nnc(SCc3ccccc3F)o2)cc1`: the cytotoxicity was 1.8%.
In the case of `Cc1c(NC(=O)Nc2ccc(Cl)c(Cl)c2)c(=O)n(-c2ccccc2)n1C` it was 65.8% (active); in that of `O=C(CSc1ccc2nnc(-c3ccccn3)n2n1)NCc1ccc2c(c1)OCO2`, -15.3%; in that of `CCSc1ncnc2c(C#N)c3n(c12)CCCCC3`, -13.6%.
In the case of `O=C(Cn1cnc2ccccc2c1=O)c1ccc2c(c1)OCCO2` it was -6.3%; in that of `COc1cccc2cc(C(=O)N3CCC(C)CC3)c(=O)oc12`, 36.9%; in that of `CCC(=O)OC1=C2C(=Nc3c(c(=O)n(C)c(=O)n3C)C2c2ccccc2)c2ccccc21` (configuration not stated), 0.2%.
As for `Cn1cc(Cl)c(C(=O)N2CCN(c3ncccn3)CC2)n1`, the cytotoxicity was 3.1%.
With `Fc1ccc2[nH]c3c(N4CCN(C5CCCCC5)CC4)ncnc3c2c1` the figure was 10.6%; with `COC(=O)c1ccc(NS(=O)(=O)c2ccc(OC)cc2)cc1`, 2%.
As to `O=C(CSc1nnc(C23CC4CC(CC(C4)C2)C3)o1)Nc1ccc(N2CCOCC2)c(Cl)c1`, the cytotoxicity was -10%.
As to `COc1ccccc1N1CCN(C(=O)c2cc3c(=O)n(C)c4ccccc4c3n2C)CC1`, the cytotoxicity was 29%.
Take `Cc1ccccc1OCC(=O)Nc1ccc(N2CCN(S(C)(=O)=O)CC2)cc1`: the cytotoxicity is -2%.
In the case of `O=C1CC(c2cccc(Cl)c2)Cc2nc(N3CCN(c4ccccc4)CC3)ncc21` (configuration not stated) it was 51.4% (active); in that of `CCCOc1c(OC)cccc1C1CC(=O)Nc2cc3c(cc21)OCCO3` (configuration not stated), 70.1% (active); in that of `CCOC(=O)CN1C(=O)C(=O)c2cccc(C)c21`, -46.9%.
In the case of `O=C(Cc1cn2ccsc2n1)Nc1nc2c(s1)CN(Cc1ccccc1)CC2` it was -4.7%.
With `COc1ccc(-c2cn3c(n2)CCC3)cc1` the figure was 14.1%; with `O=C(NC1CCN(C(=O)N2c3ccccc3Sc3ccccc32)CC1)c1ccco1`, -12.6%.
With `CCNc1ccc2c(Cl)cc(=O)oc2c1`, the cytotoxicity was -2%.
With `COc1cccc2sc(NC(=O)c3ccc(S(=O)(=O)N4CCOCC4)cc3)nc12` the figure was 2.8%.
In the case of `Nc1ccc(-c2cc(N)n(-c3ccccc3)n2)cc1` it was 14.8%; in that of `COC(=O)c1cc(=O)n(Cc2ccco2)c(=Nc2ccc(F)c(Cl)c2)s1`, 82.7% (active); in that of `Cc1ccccc1C(=O)Nc1nnc(-c2ccc(F)cc2)o1`, 18.7%.
With `O=C(Nc1ccc(Oc2ccc(S(=O)(=O)N3CCOCC3)cn2)cc1)c1ccco1` the figure was 2.4%; with `COc1cc2c(C#N)c(N3CCCCC3)nc(N)c2c(N)n1`, 44.8%.
For `COc1cccc(C2/C(=C(\O)c3ccc(OC)c(OC)c3)C(=O)C(=O)N2c2cc(C)on2)c1` (configuration not stated), the cytotoxicity is 20.9%.
Take `CN1CCN(/C=C2\SC(=S)NC2=O)CC1`: the cytotoxicity was -23.4%.
In the case of `Cn1nc(-c2ccc(Cl)cc2)c2cc(C(=O)N3CCN(c4ccccn4)CC3)sc21` it was -0.6%; in that of `O=C(Nc1ccccc1N1CCN(c2ccc(F)cc2)CC1)C1CCCCC1`, -6.3%; in that of `O=C(NCc1ccccc1)c1cccc(NC(=O)c2ccco2)c1`, 44.7%.
